Laboratory results taken from PubChem BioAssay (NCATS).
Records with an inconclusive call do not appear. Active and inactive are the calls of the source. Calls follow the shape of the dose curve; as a rule, active = well fitted curve in the direction sought with a large enough effect; inconclusive = small, poorly fitted or top-dose-only effect, or another doubt; inactive = no such curve, though single readings can be large; an effect the other way counts as inactive or inconclusive.

Columns and labels:
[1] = target: Phospholipid hydroperoxide glutathione peroxidase GPX4 (Homo sapiens) (UniProt P36969); test: Primary qHTS Assay for Inhibitors of Recombinant Selenoprotein Glutathione Peroxidase 4 (GPX4) (AID 1845192); also: nearly all actives have a fitted effect of over 65% in size; also: potency is read from the fitted curve at half-maximal effect
Sequence of Phospholipid hydroperoxide glutathione peroxidase GPX4 (Homo sapiens) (P36969 whole entry, looked up): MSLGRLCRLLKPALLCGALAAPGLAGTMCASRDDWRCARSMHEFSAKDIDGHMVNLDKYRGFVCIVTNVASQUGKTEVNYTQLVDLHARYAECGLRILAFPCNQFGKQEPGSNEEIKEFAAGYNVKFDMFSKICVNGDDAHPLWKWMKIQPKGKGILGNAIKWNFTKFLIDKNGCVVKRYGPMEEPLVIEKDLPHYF
Method in brief: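 GR-coupled readout: 100 nM GR, 1 mM GSH, 0.5 mM NADPH; NADPH fluorescence (ex 340/em 450 nm) read at t=0 and after 15 min RT. GPX4 200 nM, preincubated 30 min with compound; substrate 0.5 mM CHP.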

[2] = qHTS profiling for inhibitors of Plasmodium falciparum proliferation (AID 504749); also: nearly all actives have a fitted effect of over 60% in size; also: potency is read from the fitted curve at half-maximal effect;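 as to activity, negative = inhibition: 0% = DMSO vehicle and full inhibition = artemisinin control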; details: P. falciparum in erythrocytes, SYBR Green DNA, 72 h
Method in brief: (§1)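 P. falciparum-infected erythrocytes (0.3% parasitemia, 2.5% hematocrit final) were exposed to compounds for 72 h at 37 C in 5% CO2, then lysed with SYBR Green buffer overnight at room temperature; parasite DNA fluorescence was normalized to artemisinin and DMSO controls.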

3D7 = test: as above; details: P. falciparum in erythrocytes, SYBR Green DNA, 72 h; series mostly up to 28.7 µM
Method in brief: as §1

7G8 = test: as above; details: P. falciparum in erythrocytes, SYBR Green DNA, 72 h; series mostly up to 28.7 µM
Method in brief: as §1

[3] = target: Cytochrome P450 3A4 (Homo sapiens) (UniProt P08684); test: qHTS for inhibitors of CYP3A4 against the NCATS DSHEA and TCM libraries (AID 1919971);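 also: % is scaled to controls: 0 for no effect and ±100 for the full control effect; inhibition lowers luminescence from luciferin made by CYP3A4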
Sequence of Cytochrome P450 3A4 (Homo sapiens) (P08684 whole entry, looked up): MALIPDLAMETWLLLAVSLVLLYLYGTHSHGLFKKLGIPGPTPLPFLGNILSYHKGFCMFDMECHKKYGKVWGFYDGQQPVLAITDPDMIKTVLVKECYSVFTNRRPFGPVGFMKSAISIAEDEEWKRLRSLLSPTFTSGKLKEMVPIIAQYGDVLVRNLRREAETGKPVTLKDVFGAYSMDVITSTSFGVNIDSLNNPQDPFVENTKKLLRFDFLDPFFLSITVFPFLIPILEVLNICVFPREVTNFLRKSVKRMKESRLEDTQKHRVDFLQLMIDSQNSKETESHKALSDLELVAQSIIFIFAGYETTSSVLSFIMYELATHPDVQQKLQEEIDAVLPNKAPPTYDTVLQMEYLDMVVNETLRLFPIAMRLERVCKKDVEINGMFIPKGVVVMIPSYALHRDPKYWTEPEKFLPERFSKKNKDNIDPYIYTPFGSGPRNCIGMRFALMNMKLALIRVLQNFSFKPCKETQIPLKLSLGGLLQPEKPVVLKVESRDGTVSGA
Method in brief: (§2)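 Luminescent P450-Glo readout. Enzyme plus pro-luciferin substrate in manufacturer buffer (typically 100 mM KPO4); 15 min RT preincubation; 1x NADPH regenerating system, 30-45 min RT in the dark; detection reagent 30 min.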

[4] = target: Cytochrome P450 2D6 (Homo sapiens) (UniProt P10635); test: qHTS for inhibitors of CYP2D6 against the NCATS DSHEA and TCM libraries (AID 1919972); also: % is scaled to controls: 0 for no effect and ±100 for the full control effect
Sequence of Cytochrome P450 2D6 (Homo sapiens) (P10635 whole entry, looked up): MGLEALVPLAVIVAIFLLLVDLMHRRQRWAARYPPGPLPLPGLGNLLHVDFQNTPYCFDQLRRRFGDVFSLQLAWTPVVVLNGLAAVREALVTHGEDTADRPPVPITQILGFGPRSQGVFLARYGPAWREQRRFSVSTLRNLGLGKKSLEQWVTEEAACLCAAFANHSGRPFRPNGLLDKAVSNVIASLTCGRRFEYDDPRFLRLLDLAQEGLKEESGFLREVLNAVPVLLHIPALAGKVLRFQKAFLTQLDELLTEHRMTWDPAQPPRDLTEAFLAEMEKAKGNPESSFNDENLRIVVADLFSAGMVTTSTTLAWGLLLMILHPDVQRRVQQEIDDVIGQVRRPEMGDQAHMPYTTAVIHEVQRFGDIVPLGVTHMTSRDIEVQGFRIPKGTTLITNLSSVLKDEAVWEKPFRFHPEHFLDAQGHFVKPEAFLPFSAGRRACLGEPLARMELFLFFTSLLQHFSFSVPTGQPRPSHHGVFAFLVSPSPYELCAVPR
Method in brief: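 Steps: enzyme plus luciferin substrate dispensed; test substances pinned; 15 min RT; 1x NADPH regenerating solution added, 30–45 min RT protected from light; detection reagent, 30 min RT; luminescence measured. Minus-enzyme wells as background.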

[5] = target: Cytochrome P450 2C19 (Homo sapiens) (UniProt P33261); test: qHTS for inhibitors of CYP2C19 against the NCATS DSHEA and TCM libraries (AID 1919974);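 also: luminescence from luciferin released by CYP2C19 oxidation of a pro-luciferin substrate; % is scaled to controls: 0 for no effect and ±100 for the full control effect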
Sequence of Cytochrome P450 2C19 (Homo sapiens) (P33261 whole entry, looked up): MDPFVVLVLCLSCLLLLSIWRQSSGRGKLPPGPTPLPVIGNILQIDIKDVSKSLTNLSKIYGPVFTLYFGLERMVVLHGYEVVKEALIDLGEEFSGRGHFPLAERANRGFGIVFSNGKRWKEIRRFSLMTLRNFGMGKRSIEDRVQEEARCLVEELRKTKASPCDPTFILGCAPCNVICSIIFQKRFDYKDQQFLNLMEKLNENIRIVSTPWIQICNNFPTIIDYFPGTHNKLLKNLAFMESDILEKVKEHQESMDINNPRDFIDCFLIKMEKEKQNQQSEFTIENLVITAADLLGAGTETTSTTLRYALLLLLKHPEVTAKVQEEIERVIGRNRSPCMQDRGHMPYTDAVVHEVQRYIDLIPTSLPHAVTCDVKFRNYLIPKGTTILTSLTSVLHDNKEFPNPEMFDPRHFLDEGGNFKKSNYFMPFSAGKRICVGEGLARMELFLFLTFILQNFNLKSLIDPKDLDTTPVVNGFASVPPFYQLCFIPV
Method in brief: as §2

[6] = KB-3-1 P-gp reporter qHTS against the NCATS DSHEA and TCM libraries (AID 1919975); also: 0% is about no effect
Method in brief: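 KB-3-1 parental line, 1536-well qHTS: cells seeded, ~4 h attachment, pintool compound addition, ~72 h at 37C, then CellTiter-Glo, 30 min RT, luminescence. Concentration-response format.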

[7] = qHTS Counterscreen for compound interference against the NCATS DSHEA and TCM libraries (AID 1919978); details: firefly luciferase detection reagent interference, luminescence;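 also: compounds preincubated with 1 µM D-luciferin or buffer before detection reagent; % of control where 0% means no effect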
Method in brief: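 Compounds, titrated from 19.5 nM to 39.8 uM final, were pinned onto 1 uM D-luciferin or plain 100 mM potassium phosphate. After 15 min at room temperature, luciferin detection reagent was added for 30 min before the luminescence read.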

[8] = Dual reporter qHTS for agonist of Pregnane X Receptor (hPXR) against the NCATS DSHEA and TCM libraries: Fluorescence readout (AID 1920058); also: 0% is about no effect
Method in brief: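 hPXR-Luc HepG2 cells (2000/well) in phenol red-free medium with charcoal-stripped FBS attached for 5 h, then were exposed to compounds for about 24 h at 37 °C. Viability was read by CellTiter-Fluor fluorescence (Ex/Em 405/540 nm) after 1 h.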

[9] = target: Nuclear receptor subfamily 1 group I member 2 (Homo sapiens) (UniProt O75469); test: Dual reporter qHTS for agonist of Pregnane X Receptor (hPXR) against the NCATS DSHEA and TCM libraries: Luminescence readout (AID 1920059); also: 0% is about no effect
Sequence of Nuclear receptor subfamily 1 group I member 2 (Homo sapiens) (O75469 whole entry, looked up): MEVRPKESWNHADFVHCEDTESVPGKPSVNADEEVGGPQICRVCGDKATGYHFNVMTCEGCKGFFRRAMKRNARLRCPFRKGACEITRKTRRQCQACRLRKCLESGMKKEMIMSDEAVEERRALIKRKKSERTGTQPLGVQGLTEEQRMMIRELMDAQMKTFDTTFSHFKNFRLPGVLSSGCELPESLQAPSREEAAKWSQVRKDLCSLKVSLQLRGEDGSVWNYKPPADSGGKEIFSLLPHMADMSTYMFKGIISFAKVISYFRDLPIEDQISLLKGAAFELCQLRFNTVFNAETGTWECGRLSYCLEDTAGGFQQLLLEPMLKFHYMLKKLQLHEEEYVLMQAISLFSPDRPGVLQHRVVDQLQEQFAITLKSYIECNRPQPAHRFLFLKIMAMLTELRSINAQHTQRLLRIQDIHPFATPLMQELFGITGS
Method in brief: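 hPXR-LucHepG2 cells in phenol red-free DMEM with 5% charcoal-stripped FBS, 2000 cells/well, attached 5 h, then exposed 24 h at 37C to compounds; rifampicin as positive agonist control (2.8 nM–92 uM). Luciferase luminescence read.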

[10] = target: Nuclear receptor subfamily 1 group I member 2 (Homo sapiens) (UniProt O75469); test: Dual reporter qHTS for antagonist of Pregnane X Receptor (hPXR) against the NCATS DSHEA and TCM libraries: Luminescence Readout (AID 1920060);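 also: HepG2 cells carrying hPXR luciferase reporter stimulated with rifampicin at 2 µM; 0% is about no effect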
Method in brief: (§3)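 In antagonist mode, 2 uM rifampicin was added to hPXR-Luc HepG2 cells alongside test substances, incubated 24 h at 37 C; luminescence gave reporter activity, and CellTiter-Fluor fluorescence (405/540 nm) gave viability.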

[11] = Dual reporter qHTS for antagonist of Pregnane X Receptor (hPXR) against the NCATS DSHEA and TCM libraries: Fluorescence Readout (AID 1920061); also: 0% is about no effect
Method in brief: as §3

[12] = at 28.7 µM (top of the series), parasite line A
[13] = at 28.7 µM (top of the series), parasite line B
[14] = at 12.8 µM (top of the series), parasite line B
[15] = at 12.8 µM (top of the series), parasite line A

O=S(=O)(O)c1ccc(O)cc1
inactive: Potency [1] | activity, negative = inhibition [2, 12] 4.42% | activity, negative = inhibition [2, 13] -3.84% | Potency (3D7) | Potency (7G8)

NS(=O)(=O)c1ccc(Cl)c(S(N)(=O)=O)c1
inactive: Potency [1] | activity, negative = inhibition [2, 12] 8.67% | activity, negative = inhibition [2, 13] 14.1% | Potency (3D7) | Potency (7G8)

CCc1ccc(C(=O)C(C)CN2CCCCC2)cc1 (centres undefined)
inactive: Potency [1] | activity, negative = inhibition [2, 12] 2.55% | activity, negative = inhibition [2, 13] 6.09% | Potency (3D7) | Potency (7G8)

Oc1c(Cl)cc(Cl)c(Cl)c1Cc1c(O)c(Cl)cc(Cl)c1Cl
active: Potency [1] 25.5 µM | Potency ([2]; parasite line A) 11.2 µM | Potency (7G8) 4.47 µM

Clc1cccc(C(c2ccc3nc[nH]c3c2)n2ccnc2)c1 (centres undefined)
active: Potency ([2]; parasite line B) 10 µM | Potency (3D7) 11.2 µM | Potency (7G8) 5.01 µM
inactive: Potency [1]

Cn1c(=O)c2[nH]c(Br)nc2n(C)c1=O
inactive: Potency [1] | activity, negative = inhibition [2, 13] -4.72% | Potency (3D7) | Potency (7G8)

COc1cc(N)c(Cl)cc1C(=O)NC1CCN(Cc2ccccc2)CC1
inactive: Potency [1] | activity, negative = inhibition [2, 14] -11.7% | Potency (3D7)

Cc1ccc(-c2ncc(Cl)cc2-c2ccc(S(C)(=O)=O)cc2)cn1
inactive: Potency [1] | Potency (3D7)
active: Potency (7G8) 8.91 µM

CCCCCCCCCCCCOCCOCCOCCOCCOCCOCCOCCOCCOCCO
active: Potency (7G8) 12.6 µM
inactive: Potency [1] | activity, negative = inhibition [2, 13] -26%

CN1CCc2cccc3c2[C@H]1Cc1ccc(O)c(O)c1-3
active: Potency (3D7) 7.94 µM | Potency (7G8) 2.24 µM
inactive: Potency [1]

CC1=C(C(=O)O)N2C(=O)[C@@H](NC(=O)[C@H](N)c3ccccc3)[C@H]2SC1
inactive: Potency [1] | activity, negative = inhibition [2, 12] 3.04% | Potency (3D7) | Potency (7G8)

COc1ccc2c(c1)c1c3n2CCN(C)C3=NCC1
inactive: activity, negative = inhibition [2, 12] -3.91% | activity, negative = inhibition [2, 13] 11.3% | Potency (3D7)

CCC(CC)(CC(=O)Nc1cccc(/C=C/c2nc(C3CCC3)cs2)c1)C(=O)O
inactive: activity, negative = inhibition [2, 12] -2.66% | activity, negative = inhibition [2, 13] -0.894% | Potency (3D7)

COc1ccc(C(=O)c2ccccc2O)c(O)c1
active: Potency (7G8) 3.16 µM
inactive: Potency [1] | activity, negative = inhibition [2, 15] -29.2% | Potency (3D7)

O=C(NC1CCN(CCc2c[nH]c3ccccc23)CC1)c1ccccc1
active: Potency (7G8) 10 µM
inactive: Potency [1] | activity, negative = inhibition [2, 13] -5.78%

CNCCCCOc1ccccc1Cc1ccccc1
inactive: Potency [1] | activity, negative = inhibition [2, 12] -10.8% | activity, negative = inhibition [2, 13] -10.9% | Potency (3D7)
active: Potency (7G8) 6.31 µM

NCCNc1cccc2ccccc12
inactive: activity, negative = inhibition [2, 12] -9.01% | activity, negative = inhibition [2, 13] 2.1% | Potency (3D7)

Cc1c[nH]c2ccccc12
inactive: Potency [1] | activity, negative = inhibition [2, 12] -2.76% | activity, negative = inhibition [2, 13] 2.47% | Potency (3D7) | Potency (7G8)

O=C1C(O)=C(O)C(=O)C(O)=C1O
inactive: activity, negative = inhibition [2, 12] 5.3% | activity, negative = inhibition [2, 13] 12.3%

CCCCCCCCCCCCCCCC(=O)O
inactive: outcome [3] | outcome [4] | outcome [5] | outcome [6] | max response [7] 2.55% | outcome [8] | outcome [9] | outcome [10] | outcome [11] | activity, negative = inhibition [2, 12] -0.389% | activity, negative = inhibition [2, 13] 7.62% | Potency (3D7) | Potency (7G8)

CC(C)=CCOc1ccc(/C=C/C(=O)c2ccc(OCC=C(C)C)cc2OCC(=O)O)cc1
inactive: activity, negative = inhibition [2, 12] -9.12% | activity, negative = inhibition [2, 13] -8.65% | Potency (3D7)

COc1ccc(C(=O)c2ccccc2)c(O)c1
active: Potency (7G8) 10 µM
inactive: Potency [1] | activity, negative = inhibition [2, 12] -10.8% | activity, negative = inhibition [2, 13] 10.2%

Cc1c(-c2ccccc2)oc2c(C(=O)OCCN3CCCCC3)cccc2c1=O
inactive: Potency [1] | activity, negative = inhibition [2, 15] 0.972% | activity, negative = inhibition [2, 14] 6.11% | Potency (3D7) | Potency (7G8)

CCN(CC)CCNC(=O)COc1ccc(OC)cc1
inactive: activity, negative = inhibition [2, 12] 19.5% | activity, negative = inhibition [2, 13] 3.1% | Potency (3D7) | Potency (7G8)

CCCCCCCCNC(C)C(O)c1ccc(SC(C)C)cc1 (centres undefined)
active: Potency ([2]; parasite line A) 1.26 µM | Potency ([2]; parasite line B) 0.562 µM | Potency (3D7) 0.794 µM | Potency (7G8) 0.1 µM

Cc1cccc(C)c1NC(=O)CN1CCCC1
inactive: activity, negative = inhibition [2, 12] -5.07% | activity, negative = inhibition [2, 13] 5.99% | Potency (3D7) | Potency (7G8)

CCNC(=O)NCc1cccc(Cl)c1
inactive: activity, negative = inhibition [2, 12] 14.6% | activity, negative = inhibition [2, 13] 3.44% | Potency (3D7) | Potency (7G8)

CCC(C(=O)OCCOCCN(CC)CC)c1ccccc1 (centres undefined)
inactive: activity, negative = inhibition [2, 12] 5.84% | activity, negative = inhibition [2, 13] 5.27% | Potency (3D7)

OCc1ccccn1
inactive: activity, negative = inhibition [2, 12] 7.68% | activity, negative = inhibition [2, 13] 8.75% | Potency (3D7) | Potency (7G8)

NC(=S)N/N=C/c1cccnc1
inactive: activity, negative = inhibition [2, 12] 13.2% | activity, negative = inhibition [2, 13] 8.73% | Potency (3D7) | Potency (7G8)

O=C(c1ccc(F)cc1)C1CCN(CCn2c(=S)[nH]c3ccccc3c2=O)CC1
active: Potency ([2]; parasite line A) 5.01 µM | Potency ([2]; parasite line B) 10 µM | Potency (3D7) 11.2 µM | Potency (7G8) 2.24 µM

COc1cc(C(=S)N2CCOCC2)ccc1O
inactive: activity, negative = inhibition [2, 12] 1.83% | activity, negative = inhibition [2, 13] -2.75% | Potency (3D7) | Potency (7G8)

O=C(O)Cc1csc(-c2ccc(Cl)cc2)n1
inactive: activity, negative = inhibition [2, 12] 1.5% | activity, negative = inhibition [2, 13] 8.07% | Potency (3D7) | Potency (7G8)
